Screens as filed in PubChem.
Rows were chosen to be rich in hits. Some 4.8% of all compounds tested hit in one or more screens of this group.
hgDAF12 agonist = agonists of H. glycines DAF-12 nuclear receptor; HEK293 GAL4-hgDAF12 UAS-luciferase reporter, agonist luminescence; normalized to butyrate control; activation, % at 6.8 µM; actives 1.8% (n = 370,000); AID 687014;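 active = activation above a cutoff set at the mean of all screened compounds plus 3 SD, cut at about 10% in these data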;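 note: 0% = DMSO wells and 100% = sodium butyrate wells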
DAX1 inh-1 = inhibitors of DAX1 repression of SF-1 activated StAR promoter | actives 1.1% (n = 370,000) | HEK293T StAR-luciferase reporter, SF-1/DAX-1 repression relief | inhibition, % at 6.8 µM | AID 652010;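 active = inhibition above the mean over all tested compounds plus 3 SD, cut at about 3.6% in these data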;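 note: 0% = DAX-1 cells with DMSO and 100% = cells lacking DAX-1 with DMSO; higher inhibition means more luminescence from relief of DAX-1 repression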
hcDAF-12 act = activators of H. contortus DAF-12 nuclear receptor; HEK293 hcDAF-12 lit1-tk-luc reporter, luminescence; 0% DMSO, 100% Δ7-dafachronic acid; activation, % at 6.8 µM; actives 1.4% (n = 370,000); AID 652067;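 active = activation above the mean of all tested compounds plus 3 SD, cut at about 5.5% in these data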;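 note: 100% = response to 3 µM Δ7-dafachronic acid high control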
DAX1 inh-2 = NR0B1 (DAX1) inhibition | P51843 | HEK293 Gal4-DAX1 luciferase reporter, luminescence | inhibition, % at 6.75 µM | actives 0.99% (n = 340,000) | AID 504766;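 active = inhibition above the mean over all tested compounds plus 3 SD, cut at about 4.2% in these data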;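 note: 0% = DAX1-transfected cells with DMSO and 100% = empty-vector control cells with DMSO; inhibition shows as a rise in luminescence from relieved DAX1 repression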
SMARCA2 activ = increases SMARCA2 function in MMTV reporter cells; MG213 cells, MMTV-luciferase reporter, dexamethasone, overnight; activation, % at 9.1 µM; actives 1% (n = 370,000); AID 652017; in the data active = activation above about 7.8%;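 note: 0% = vehicle wells and 100% = reference activator wells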
ssDAF-12 act = S. stercoralis DAF-12 activation, primary screen. HEK293 ssDAF-12/GRIP1 lit1-tk-luc reporter, luminescence; % of 3 µM dafachronic acid response. activation, % at 6.8 µM. actives 1% (n = 370,000);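 active = activation above the mean over all tested compounds plus 3 SD, cut at about 0.9% in these data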;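 note: 0% = DMSO-only wells and 100% = 3 µM delta7-dafachronic acid wells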
DAX1 conf = confirmation of human DAX1 (NR0B1) inhibitors. shares compounds with DAX1 inh-1. HEK293T StAR-promoter luciferase reporter, SF-1/DAX-1 repression. inhibition, % at 6.8 µM. actives 87% (n = 2,400);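 active = inhibition above the average of every tested compound plus 3 SD, cut at about 3.8% in these data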;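 note: 0% = DAX-1 cells with DMSO and 100% = no DAX-1 control cells with DMSO; active compounds raise luminescence by relieving repression of the StAR reporter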
Target sequence (P51843 whole entry, looked up): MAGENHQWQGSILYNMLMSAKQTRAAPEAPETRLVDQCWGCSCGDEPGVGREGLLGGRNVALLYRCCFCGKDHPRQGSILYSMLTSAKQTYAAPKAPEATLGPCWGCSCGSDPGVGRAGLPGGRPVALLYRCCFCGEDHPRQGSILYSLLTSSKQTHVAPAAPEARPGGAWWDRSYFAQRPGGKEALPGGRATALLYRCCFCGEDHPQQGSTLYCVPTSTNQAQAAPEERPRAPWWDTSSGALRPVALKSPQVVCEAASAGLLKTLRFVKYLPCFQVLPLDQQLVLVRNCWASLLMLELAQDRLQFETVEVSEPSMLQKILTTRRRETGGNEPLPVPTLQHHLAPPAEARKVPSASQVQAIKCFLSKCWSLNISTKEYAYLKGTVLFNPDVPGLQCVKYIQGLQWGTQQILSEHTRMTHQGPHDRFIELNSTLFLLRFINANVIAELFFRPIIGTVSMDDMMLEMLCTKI
SF1 AF2mut Luc = counter-screen for DAX1 inhibitors: nonselective inhibitors with SF-1 AF2 mutant; shares compounds with DAX1 inh-1; HEK293 StAR-luciferase, luminescence; inhibition, % at 6.8 µM; actives 78% (n = 2,400); AID 652136;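 active = inhibition above the mean of all tested compounds plus 3 SD, cut at about 3% in these data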;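 note: 0% = DAX-1 transfected cells with DMSO and 100% = cells without DAX-1 with DMSO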
* = called active by the depositor.

How did COc1cc(/C=C(\C#N)C(=O)Nc2ccccc2F)ccc1OCCN1CCOCC1 do in these assays?
hgDAF12 agonist: 4; DAX1 inh-1: 4.5*; hcDAF-12 act: 3; DAX1 inh-2: 0; SMARCA2 activ: 1; ssDAF-12 act: -1; DAX1 conf: 5.0*; SF1 AF2mut Luc: 2

Results for COC(=O)[C@]12C[C@H](CC(=O)NCc3ccc(OC)c(OC)c3)C(=O)N(Cc3ccc(Cl)cc3Cl)C1=C[C@H](C(C)C)O[C@@H]2C1CC1 ?
hgDAF12 agonist: 1; DAX1 inh-1: -1; hcDAF-12 act: -2; SMARCA2 activ: -3; ssDAF-12 act: -1

How did CCCCS/C(N)=N/N=C/c1cc(C)ccc1O do in these assays?
hgDAF12 agonist: 6; DAX1 inh-1: 0; hcDAF-12 act: 0; DAX1 inh-2: 1; SMARCA2 activ: 5; ssDAF-12 act: 0

Results for O=C(OCCn1c(=S)sc2ccccc21)c1ccccc1 ?
hgDAF12 agonist: 7; DAX1 inh-1: 6.7*; hcDAF-12 act: 2; DAX1 inh-2: 3; SMARCA2 activ: 5; ssDAF-12 act: 0; DAX1 conf: 9.1*; SF1 AF2mut Luc: 7.1*

What do the screens show for `CCOC(=O)C1(Cc2cccc(OC)c2)CCCN(C(=O)CCN2CCCO2)C1` (configuration not stated)?
hgDAF12 agonist: 11*; DAX1 inh-1: 4.8*; hcDAF-12 act: 3; DAX1 inh-2: 1; SMARCA2 activ: 6; ssDAF-12 act: 0; DAX1 conf: 7.0*; SF1 AF2mut Luc: 5.8*

Results for O=C(Nc1ccc(N2CCOCC2)c(F)c1)c1cccs1 ?
hgDAF12 agonist: 10; DAX1 inh-1: 10*; hcDAF-12 act: 4; DAX1 inh-2: 2; SMARCA2 activ: 5; ssDAF-12 act: 0; DAX1 conf: 11*; SF1 AF2mut Luc: 7.4*

What do the screens show for `COC(=O)CCCNC(=O)c1ccc2oc(CCCc3ccccc3)nc2c1`?
hgDAF12 agonist: 4; DAX1 inh-1: 0; hcDAF-12 act: 0; DAX1 inh-2: 1; SMARCA2 activ: -1; ssDAF-12 act: 0

Results for Fc1ccc(N/N=C/c2ccncc2)c(F)c1 ?
hgDAF12 agonist: 4; DAX1 inh-1: 2; hcDAF-12 act: -1; DAX1 inh-2: 0; SMARCA2 activ: 2; ssDAF-12 act: -1

What do the screens show for `O=C(Nc1ccc(Cl)cn1)c1ccc2nccnc2c1`?
hgDAF12 agonist: 7; DAX1 inh-1: 6.4*; hcDAF-12 act: 1; DAX1 inh-2: 1; SMARCA2 activ: 3; ssDAF-12 act: 1.6*; DAX1 conf: 4.5*; SF1 AF2mut Luc: 2

What do the screens show for `O=C(c1ccc(F)cc1F)N1CCC(Oc2cccnc2)CC1`?
hgDAF12 agonist: -3; DAX1 inh-1: 0; hcDAF-12 act: -2; SMARCA2 activ: 2; ssDAF-12 act: -1

Results for CCN=c1scc(-c2ccco2)n1/N=C/c1ccc(OC)c(O)c1 ?
hgDAF12 agonist: 10; DAX1 inh-1: 5.0*; hcDAF-12 act: 3; DAX1 inh-2: 2; SMARCA2 activ: 1; ssDAF-12 act: 0; DAX1 conf: 15*; SF1 AF2mut Luc: 7.3*

How did CCOC(=O)[C@@]12CCC3=C1N(CCC3)C(=O)[C@H](CC(=O)NCc1cccs1)C2 do in these assays?
hgDAF12 agonist: 3; DAX1 inh-1: -2; hcDAF-12 act: 0; SMARCA2 activ: -1; ssDAF-12 act: -1

What do the screens show for `O=C(COC(=O)/C=C/c1ccc(Cl)cc1)NC1CCCCCC1`?
hgDAF12 agonist: 0; DAX1 inh-1: 4.8*; hcDAF-12 act: -2; DAX1 inh-2: 0; SMARCA2 activ: -3; ssDAF-12 act: -1; DAX1 conf: 3; SF1 AF2mut Luc: 1

Results for C[C@H]1/C=C/CC(=O)N[C@@H](c2ccccc2)[C@@H](C)/C=C/CC(=O)N[C@H]1c1ccccc1 ?
hgDAF12 agonist: 7; DAX1 inh-1: 0; hcDAF-12 act: 0; SMARCA2 activ: 0; ssDAF-12 act: 1

How did O=C(N/N=C/c1ccc(O)c(O)c1)N/N=C/c1ccc(O)c(O)c1 do in these assays?
hgDAF12 agonist: 9; DAX1 inh-1: 1; hcDAF-12 act: 7.3*; DAX1 inh-2: 1; SMARCA2 activ: 2; ssDAF-12 act: 0

Results for O=C(Nc1cccnc1)c1ccc(C(=O)Nc2cccnc2)cc1 ?
hgDAF12 agonist: 0; DAX1 inh-1: 0; hcDAF-12 act: 0; DAX1 inh-2: 1; SMARCA2 activ: -1; ssDAF-12 act: -1

How did COc1ccc(Cl)cc1C(=O)NNC(=O)COC(=O)c1cccs1 do in these assays?
hgDAF12 agonist: 0; DAX1 inh-1: 6.4*; hcDAF-12 act: 0; DAX1 inh-2: 0; SMARCA2 activ: -3; ssDAF-12 act: -1; DAX1 conf: 0; SF1 AF2mut Luc: 0

How did COC(=O)CC[C@H](/C=C/C(=O)OC(C)(C)C)Sc1ccc(C(C)(C)C)cc1 do in these assays?
hgDAF12 agonist: -1; DAX1 inh-1: -1; hcDAF-12 act: -1; SMARCA2 activ: 3; ssDAF-12 act: -1

What do the screens show for `COc1ccc(OCCc2nnc(N)s2)cc1`?
hgDAF12 agonist: 1; DAX1 inh-1: 1; hcDAF-12 act: 0; DAX1 inh-2: -2; SMARCA2 activ: -2; ssDAF-12 act: -1

How did O=C(Nc1cccc(F)c1)Nc1ccc2c(c1)OCO2 do in these assays?
hgDAF12 agonist: 10; DAX1 inh-1: 7.0*; hcDAF-12 act: 5; DAX1 inh-2: 3; SMARCA2 activ: 2; ssDAF-12 act: 0; DAX1 conf: 9.2*; SF1 AF2mut Luc: 5.3*

How did Cc1nn(-c2ccccc2)c(Cl)c1/C=N/NC(=O)c1ccn[nH]1 do in these assays?
hgDAF12 agonist: 13*; DAX1 inh-1: 14*; hcDAF-12 act: 5.8*; DAX1 inh-2: 0; SMARCA2 activ: 7; ssDAF-12 act: 0; DAX1 conf: 8.8*; SF1 AF2mut Luc: 5.8*
